About 83,000 compounds went through this panel and 20% of them were active in at least one assay; those are over-represented in the sample as a whole.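 Single-dose data. Exposure time 48 hours. Values below 10 considered active.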 A number with no mark means an inactive call. The source made the active and inactive calls.
Experiments:
Test in all cases: NCI-60 one-dose screen, 48 h (100 = growth as untreated, 0 = no growth, -100 = all killed)
Conditions in all cases: 10 µM unless noted
[1] = system: NCI-H226 lung
[2] = system: NCI-H322M lung
[3] = system: HOP-62 NSCLC
[4] = system: NCI-H460 lung
[5] = system: HOP-92 NSCLC
[6] = system: A549/ATCC NSCLC
[7] = system: 786-0 renal
[8] = system: COLO 205 colon
[9] = system: DU-145 prostate
[10] = system: K-562 leukemia
[11] = system: MALME-3M melanoma
[12] = system: MDA-MB-231 breast
[13] = system: RXF 393 renal
[14] = system: SF-268 CNS
[15] = system: SF-295 CNS
[16] = system: SF-539 CNS
[17] = system: UACC-257 melanoma
[18] = system: M14 melanoma
[19] = system: NCI-H522 lung

SMILES | growth [1] | growth [2] | growth [3] | growth [4] | growth [5] | growth [6] | growth [7] | growth [8] | growth [9] | growth [10] | growth [11] | growth [12] | growth [13] | growth [14] [%] | growth [15] | growth [16] | growth [17] | growth [18] | growth [19]
Fc1ccc(Nc2nc3nonc3nc2Nc2ccc(I)cc2)cc1 | -17.5% (active) | 1.66% (active) | -23.7% (active) | 2.95% (active) | -25.9% (active) | 2.73% (active) | -11.1% (active) | -64.4% (active) | 23% | 6.8% (active) | -25.6% (active) | -23.5% (active) | -10.2% (active) | 22 | -43.6% (active) | 7.05% (active) | -24.5% (active) | -3.95% (active) | –
O=C1c2c(c3c4ccc(Br)cc4oc3c3[nH]c4ccccc4c23)C(=O)N1O | 61.7% | 59.7% | 29.3% | 10.7% | -2.77% (active) | 64.3% | 84.8% | 42.7% | 38.4% | 30.4% | 1.92% (active) | 80.1% | 31.7% | 13.9 | 34.4% | 7.26% (active) | 83.6% | 30.9% | 6.86% (active)
O=C1N[C@@H]2NC(=[N+]3CCOCC3)N[C@@H]2N1 | 94.8% | 96.3% | 103% | 104% | – | 101% | 98.8% | 115% | 114% | 98.6% | 92.9% | 103% | 116% | 100 | 99.9% | 98.2% | 109% | 102% | –
O=S(=O)(NCCNc1nccc(-c2c(-c3cccc(F)c3)nc3occn23)n1)c1ccc(Br)cc1 | 75.5% | 82.1% | 90.1% | 68.5% | 74.7% | 53.9% | 76.3% | 85.4% | 90.4% | 69.1% | 76.9% | 82.3% | 68.3% | 90.7 | 99.4% | 92% | 98.4% | 79.8% | 81.8%
COc1ccc(OC)c(C(=O)/C=C/c2cc3c(c(OC)c2OC)OCO3)c1 | 92% | 71.1% | 101% | 50.1% | 62.2% | 62.7% | 100% | 95.8% | 41.7% | 29.7% | 80.9% | 83.2% | 63.9% | 63.2 | 84.1% | 87.6% | 72.5% | 78.6% | 74.3%
Cc1cc(=O)[nH]c2c(C#N)cnn12 | 96.4% | 101% | 105% | 104% | 109% | – | 105% | 114% | 104% | 103% | 98.9% | 104% | 110% | 99.9 | 101% | 101% | 96.7% | 105% | 89.1%
NC(=O)c1c(NC(=O)c2ccccc2)sc2c1CCC(=O)C2 | 16.2% | 88.2% | 45.1% | 11.6% | -11.5% (active) | 30% | 28% | -49.9% (active) | 35% | 5.24% (active) | 7.31% (active) | 0.799% (active) | 18.7% | 17.7 | 33.4% | 16.1% | 4.86% (active) | 20.9% | -9.03% (active)
Cn1cc(-c2nc(-c3c[nH]c4ccncc34)cs2)c2ccccc21 | 87.6% | 82.5% | 60.4% | -37.7% (active) | 53.9% | 42.1% | 77.3% | -67.3% (active) | 44% | -33.2% (active) | 54% | 25.2% | 70.8% | 77.3 | 65.5% | 78.7% | 91.2% | -71.5% (active) | 66.8%
O=C1c2cc(Cl)ccc2S(=O)(=O)c2c(NCCCNCCO)nc3ccccc3c21 | 27.4% | 73.8% | 42.3% | 22.5% | -66% (active) | 43.3% | 2.5% (active) | -81.2% (active) | -24.7% (active) | 0.0837% (active) | -81.4% (active) | -70.7% (active) | -36.5% (active) | 31.8 | 40.6% | -18% (active) | 10.3% | -37.9% (active) | -77.1% (active)
O=C1Nc2ccccc2/C1=C\c1nc(-c2ccccc2)n2ccccc12 | 91% | 92% | 92.9% | 94.4% | 121% | 92.7% | 99.4% | 110% | 86.4% | 77.2% | 119% | 60.6% | 78% | 93.9 | 97.6% | 101% | 124% | 79.8% | 77.7%
Cc1nc2c(=O)[nH]c(SCC(=O)Nc3cccc(F)c3)nc2[nH]c1=O | 98.8% | 106% | 98.9% | 102% | 99.9% | 106% | 103% | 111% | 109% | 101% | 105% | 101% | 106% | 102 | 103% | 101% | 98.9% | 96.1% | 96.1%

Reference: PubChem BioAssay (NCI)
